Reference: PubChem BioAssay
The source made the active and inactive calls.

How the values were obtained:
[1] = tested on: XIP peptide (Xip251-270) binding; assay: XIP fragment 251-270 binding compounds – biochemical, small-molecule microarray, fluorescence 635/667 nm, 0.1 µg/mL protein, primary screen (AID 1182); settings: fluorescent protein binding, 635 nm, higher = more signal, called active from +8 up or from −8 down
XIP peptide (Xip251-270) = assay: compounds binding XIP fragment 251-270 – biochemical, small-molecule microarray, fluorescence 635/667 nm, 0.5 µg/mL protein, primary screen (AID 1183); settings: fluorescence 635 nm, higher = more signal
[2] = blood-stage malaria parasite viability loss – strain 3D7, DAPI fluorescence, 100 nL, primary screen (AID 1184);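 note: parasites grown inside human red blood cells in medium with human serum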; settings: P. falciparum 3D7 growth, 3 d, higher = more signal
[3] = biological target: Homeobox protein Hox-A13 (Mus musculus) (UniProt Q62424); assay: disruptors of Hoxa13 oligonucleotide interaction – biochemical, fluorescence polarization, labeled oligonucleotide, primary screen (AID 1185); settings: Hoxa13:DNA binding, 15 min, higher = more signal, called active from +8 up or from −8 down
Homeobox protein Hox-A13 (Mus musculus), sequence (Q62424 whole entry, looked up): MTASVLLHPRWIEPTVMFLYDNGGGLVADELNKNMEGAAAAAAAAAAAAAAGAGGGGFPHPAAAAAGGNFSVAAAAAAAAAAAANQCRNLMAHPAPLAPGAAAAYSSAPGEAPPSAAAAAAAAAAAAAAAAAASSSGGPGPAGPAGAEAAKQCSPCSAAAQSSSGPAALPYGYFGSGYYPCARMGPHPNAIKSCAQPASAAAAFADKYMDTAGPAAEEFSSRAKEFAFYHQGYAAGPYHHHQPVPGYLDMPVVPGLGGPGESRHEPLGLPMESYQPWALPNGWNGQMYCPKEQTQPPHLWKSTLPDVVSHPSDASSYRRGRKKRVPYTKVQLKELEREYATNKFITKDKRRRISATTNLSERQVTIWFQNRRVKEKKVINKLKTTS

Row | Compound | composite z-score [1] | composite z-score (XIP peptide (Xip251-270)) | z-score [2] | z-score [3]
1 | C=CCc1cccc([C@H]2N[C@H](C(=O)O)CC[C@@H]2C)c1 | 0.517 (inactive) | 0.921 | -0.441 | 0.811 (inactive)
2 | CCN1C(C)=C(C(=O)OC)[C@@H](c2ccccc2)N2C(=O)[C@](O)(C(=O)OC)[C@@H](c3ccccc3)C(C(C)=O)=C12 | -0.192 (inactive) | -1.35 | -1.56 | -1.27 (inactive)
3 | COc1ccc(-c2ccccc2[C@@H]2N[C@H](C(=O)O)CC[C@H]2C)cc1 | 0.351 (inactive) | 0.0228 | -0.907 | 1.08 (inactive)
4 | C=CCc1cccc([C@@H]2[C@@H](C)CC[C@H]3C(=O)N4[C@H](c5cccc(CC=C)c5)[C@@H](C)CC[C@H]4C(=O)N23)c1 | 0.718 (inactive) | 0.336 | -0.729 | -3.9 (inactive)
5 | CCC(=O)[C@]12O[C@@]3([C@@H]4C(=O)OCC[C@@H]41)N(CC)C(C)=C(C(=O)OC)[C@@H](c1ccccc1)N3C2=O | 0.592 (inactive) | -0.499 | -1.06 | -0.864 (inactive)
6 | CCC(=O)[C@]12O[C@@]3([C@@H]4C(=O)OCC[C@@H]41)N(Cc1ccccc1)C(C)=C(C(=O)OC)[C@@H](c1ccccc1)N3C2=O | 0.195 (inactive) | -0.573 | 1.24 | -4.26 (inactive)
7 | CCN1C(C)=C(C(=O)OC)[C@@H](c2ccccc2)N2C(=O)[C@@]3(C(=O)OC)O[C@@]12[C@@H]1C(=O)N(c2ccccc2)C(=O)[C@@H]13 | 0.357 (inactive) | 0.9 | -0.425 | -0.559 (inactive)
8 | CO[C@H]1COC(=O)[C@H](CCSC)NC(=O)CC=C[C@@H](C)COC(=O)[C@@H](OCc2ccccc2)C=C[C@@H]1C | 0.786 (inactive) | 0.581 | -0.115 | 0.26 (inactive)
9 | CSCC[C@@H]1NC(=O)CC=C[C@@H](C)COC(=O)[C@H](CCSC)NC(=O)CC=C[C@@H](C)COC1=O | 0.223 (inactive) | -0.467 | -0.145 | 1.03 (inactive)
10 | CO[C@H]1COC(=O)[C@H](Cc2ccccc2)NC(=O)CC=C[C@@H](C)[C@H](OC)COC(=O)CC=C[C@@H]1C | -0.707 (inactive) | 0.0418 | 0.0348 | 1.05 (inactive)
11 | CO[C@H]1COC(=O)CC=C[C@H](C)[C@@H](OC)COC(=O)[C@H](Cc2ccccc2)NC(=O)CC=C[C@@H]1C | -0.254 (inactive) | -0.42 | 0.0429 | -0.426 (inactive)
12 | CCN1C(C)=C(C(=O)OC)[C@@H](c2ccccc2)N2C(=O)[C@@]3(C(=O)OC)O[C@@]12[C@@H]1C(=O)CCC[C@@H]13 | -0.147 (inactive) | -1.03 | -0.625 | -0.386 (inactive)
13 | C[C@@H]1NC(=O)CC=C[C@@H](C)[C@@H]2C=C[C@H](O)[C@@H](COC(=O)[C@H](C)NC(=O)CC=C[C@@H](C)[C@@H]3C=C[C@H](O)[C@@H](COC1=O)O3)O2 | -0.217 (inactive) | 0.221 | -1.47 | 0.881 (inactive)
14 | C[C@@H]1CC[C@H]2C(=O)N3CCC[C@H]3C(=O)N2[C@H]1c1ccc(Br)cc1 | 0.557 (inactive) | -0.374 | 0.371 | 0.0636 (inactive)
15 | CO[C@@H]1COC(=O)[C@@H]2CCCN2C(=O)CC=C[C@@H](C)[C@H](OC)COC(=O)[C@@H]2CCCN2C(=O)CC=C[C@H]1C | 0.284 (inactive) | 0.352 | 0.583 | -0.507 (inactive)
16 | COc1cccc([C@H]2N[C@H](C(=O)O)CC[C@@H]2C)c1 | 0.253 (inactive) | -0.567 | -1.4 | 3.05 (inactive)
17 | C[C@@H]1CC[C@H]2C(=O)N3[C@@H](CC[C@@H](C)[C@@H]3c3cccc(N4CCOCC4)c3)C(=O)N2[C@H]1c1cccc(Br)c1 | 0.806 (inactive) | 0.541 | 0.656 | -5.55 (inactive)
18 | CO[C@H]1COC(=O)CC=C[C@H](C)[C@@H](OC)COC(=O)CC=C[C@@H]1C | 0.878 (inactive) | 0.695 | 0.648 | -0.307 (inactive)
19 | C[C@H]1COC(=O)[C@H](Cc2ccccc2)NC(=O)[C@@H](C)COC(=O)[C@H](Cc2ccccc2)NC1=O | 0.767 (inactive) | 0.342 | -0.703 | 1.01 (inactive)
20 | COc1cc([C@@H]2N[C@H](C(=O)O)Cc3c2[nH]c2ccccc32)cc(OC)c1OC | -0.374 (inactive) | 0.564 | -0.0372 | -1.66 (inactive)
21 | CO[C@H]1COC(=O)[C@@H](C)COC(=O)[C@H](Cc2ccccc2)NC(=O)CC=C[C@H]1C | -0.0968 (inactive) | 0.172 | -0.178 | 0.485 (inactive)
22 | C#CCCCON=C1C[C@@H](O)[C@@H](O)[C@@H]2[C@@H]3C(=O)N(Cc4ccc5c(c4)OCO5)C(=O)[C@@H]3CC[C@@H]12 | 0.32 (inactive) | 0.104 | -0.0159 | -0.476 (inactive)
23 | CCN1C(C)=C(C(=O)OC)[C@@H](c2ccccc2)N2C(=O)[C@@]3(C(=O)OC)O[C@@]12[C@@H]1C(=O)N(C)C(=O)[C@@H]13 | 1.38 (inactive) | 0.87 | -0.138 | -0.663 (inactive)
